MPTP inh: permeability transition pore inhibition | isolated mouse mitochondria, Ca2+ swelling absorbance, 30 min | inhibition, % at 10 µM | 360,000 compounds, 1.4% hits | AID 602449;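 active = inhibition of 50% or more, scaled per plate between neutral and stimulator controls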;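 also: 0% = DMSO wells given calcium and 100% = 1 mM EGTA wells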
Calb FLC: affects C. albicans growth with fluconazole. C. albicans CaCi-2 (fluconazole-resistant clinical isolate) + fluconazole, Alamar Blue growth, 48 h. growth inhibition, % (no concentration beside the values). 300,000 compounds, 0.57% hits. AID 1979;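 active = growth inhibition above about 58% in most replicates, limit read from the data, passing the limit was not always enough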;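 also: all wells also contain fluconazole at 8 µg/ml as a sub-toxic cotreatment; 0% = median of DMSO wells and 100% = median of geldanamycin control wells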
Beta cell apopt: beta cell apoptosis inhibition | INS-1E cytokine-induced death, ATP luminescence, 48 h; percent of positive-control rescue, neutral wells zero | protection from apoptosis, % (no concentration beside the values) | 300,000 compounds, 0.8% hits | AID 435005;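 active = Every replicate reaches about 75%, or at least half do and their mean reaches it too, limit read from the data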;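 also: 0% = cytokine-treated negative control wells and 100% = positive control rescue; higher means more ATP so stronger rescue from cytokine killing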
Mdm2 MdmX PPI: human Mdm2/MdmX binding inhibition. O15151+Q00987. 330,000 compounds, 3% hits. inhibition, % at 8 µM. SaOS-2 split-luciferase Mdm2/MdmX complementation, luminescence. AID 485346;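 active = inhibition of at least 50% at 8 µM in the primary screen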
Target sequence (O15151 whole entry, looked up): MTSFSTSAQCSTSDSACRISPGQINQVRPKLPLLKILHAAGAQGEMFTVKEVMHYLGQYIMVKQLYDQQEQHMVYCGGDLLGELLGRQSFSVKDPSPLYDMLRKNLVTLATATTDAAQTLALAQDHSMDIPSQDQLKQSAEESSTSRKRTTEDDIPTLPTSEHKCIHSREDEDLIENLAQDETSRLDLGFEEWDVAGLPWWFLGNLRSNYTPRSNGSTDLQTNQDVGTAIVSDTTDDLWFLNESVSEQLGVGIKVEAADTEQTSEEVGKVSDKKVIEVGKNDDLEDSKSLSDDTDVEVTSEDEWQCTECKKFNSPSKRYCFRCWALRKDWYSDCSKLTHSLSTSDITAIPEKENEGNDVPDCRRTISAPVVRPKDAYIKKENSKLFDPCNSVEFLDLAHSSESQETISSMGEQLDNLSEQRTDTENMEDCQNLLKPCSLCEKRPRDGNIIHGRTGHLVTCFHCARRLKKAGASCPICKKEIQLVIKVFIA
Target sequence (Q00987 whole entry, looked up): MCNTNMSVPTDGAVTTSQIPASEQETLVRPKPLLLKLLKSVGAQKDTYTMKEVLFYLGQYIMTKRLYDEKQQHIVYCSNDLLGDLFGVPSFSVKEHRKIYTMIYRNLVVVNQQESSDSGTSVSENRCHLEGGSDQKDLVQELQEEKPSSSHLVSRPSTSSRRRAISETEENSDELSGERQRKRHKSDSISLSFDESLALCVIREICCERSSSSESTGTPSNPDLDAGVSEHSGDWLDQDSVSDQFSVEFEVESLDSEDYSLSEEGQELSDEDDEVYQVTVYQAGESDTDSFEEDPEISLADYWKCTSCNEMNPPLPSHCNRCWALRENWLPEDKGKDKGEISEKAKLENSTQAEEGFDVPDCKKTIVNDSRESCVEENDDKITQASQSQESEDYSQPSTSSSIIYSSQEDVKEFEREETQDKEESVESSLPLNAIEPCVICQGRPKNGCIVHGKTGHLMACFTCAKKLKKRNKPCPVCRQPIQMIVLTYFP
CSC inhib: cancer stem cell inhibition; cancer stem cell-like cells viability, luminescence; inhibition, % at 7.5 µM; 300,000 compounds, 1.1% hits; AID 2717; in the data active = inhibition above about 75%; tested in HMLE shEcad cells
Mdm2-MdmX conf: human Mdm2/MdmX binding inhibition, confirmed. shares compounds with Mdm2 MdmX PPI. luminescent assay. inhibition, % at 8 µM. 10,000 compounds, 55% hits; in the data active = inhibition above about 40%
Full FLuc ctr: inhibits full-length luciferase, flagging false Mdm2/MdmX hits; shares compounds with Mdm2 MdmX PPI; AID 504607; 6,200 compounds, 77% hits; inhibition, % at 8 µM; SaOS-2 full-length luciferase counterscreen, luminescence;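 active = mean inhibition at 8 µM reaching about 37%, which flags the compound as non-specific, limit read from the data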;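 also: p53-null SaOS-2 cells with luciferase driven by a doxycycline-inducible promoter; compound on cells about two nights before reading with doxycycline added after day one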
Numbers without * were called inactive; / = no result given. Shown are actives, neighbours in structure and some others; about 4.8% of the full set was active somewhere.

SMILES	MPTP inh	Calb FLC	Beta cell apopt	Mdm2 MdmX PPI	CSC inhib	Mdm2-MdmX conf	Full FLuc ctr
Cc1ccc(-c2nc3ncccc3o2)cc1NC(=O)Cc1ccc(Cl)cc1	0	5	6	93*	/	26	/
COC(=O)C[C@@H]1C=C[C@H](NC(=O)Cc2ccccn2)[C@@H](CO)O1	-1	/	/	/	/	/	/
NS(=O)(=O)c1ccc(NC(=S)N2CCC(Cc3ccccc3)CC2)cc1	0	12	4	-9	-23	/	/
CC(C)COc1ccc(C(=O)Nc2ccc(NC(=O)c3ccco3)c(Cl)c2)cc1	-6	-1	10	60*	/	10	/
CC(C)(C)c1cc(C(=O)NC2CC2)n(Cc2ccc(F)cc2)n1	2	-2	-1	9	0	/	/
COC(=O)[C@@]12CCCCN1[C@H](c1ccc(-c3cc(C(C)=O)cs3)cc1)[C@H]1C(=O)N(C)C(=O)[C@H]12	-2	13	24	67*	-11	22	/
Cc1cccc(CN2[C@H](COCc3ccccc3)C=CS2(=O)=O)c1	1	/	/	/	/	/	/
CC(NS(=O)(=O)c1cccc(C(=O)NCc2ccncc2)c1)c1ccccc1 (configuration not stated)	3	/	-4	5	/	/	/
COc1ccc(C(C(=O)Nc2c(C)cccc2C)N2CCN(C)CC2)cc1 (configuration not stated)	-2	/	/	/	/	/	/
O=[N+]([O-])c1ccc(COc2ccc(-c3[nH]ncc3-c3ccc(Cl)cc3)c(O)c2)cc1	15	-3	17	82*	82*	51*	43*
CNC(=O)c1sc(N2N=C3/C(=C\c4ccccc4)CCCC3C2c2ccccc2)nc1C (configuration not stated)	0	/	/	/	/	/	/
CCN1C(=O)[C@@H]2[C@H](C1=O)[C@@H]1C(=O)Nc3ccccc3C(=O)N1[C@@H]2c1ccc(Br)cc1	-2	-6	2	14	-3	/	/
CCN(CC)c1ccc2c(C)cc(=O)oc2c1	-1	/	-6	21	-14	/	/
COC(=O)C1=C(C(=O)OC)[C@@H]2N(Cc3ccccc3)c3ccccc3[C@@]23C[C@@H](C(=O)OC)N(C(=O)c2cc(C)oc2C)C3=N1	-2	12	2	57*	26	7	/
CN1CCN(CCCNC(=O)c2cc3c(=O)n(C)c4ccccc4c3s2)CC1	-3	2	18	54*	6	32	/
CCCOc1nc2c(c(=O)n(C)c(=O)n2C)n1C	-1	4	-3	0	-2	/	/
Cn1c(Sc2ccc(Br)cc2)c(C=O)c2ccccc21	1	0	8	84*	-13	72*	53*
CN1CCN(c2ccc(Cl)cc2NC(=O)/C=C/c2ccc(F)cc2)CC1	2	4	2	52*	6	14	/
O=C(Nc1ccc(Oc2ccc(NC(=O)Nc3ccccc3Cl)cc2)cc1)Nc1ccccc1Cl	2	-13	54	54*	40	41*	47*
CCOC(=O)C1=C(C)N=c2s/c(=C/c3cccc([N+](=O)[O-])c3O)c(=O)n2C1c1cc(OC)c(OC)c(OC)c1 (configuration not stated)	9	-5	-3	52*	9	9	/
COc1cc(OC)c2c(-c3cccc(-c4ccc(C#N)cc4)c3)cc(=O)oc2c1	0	/	/	43	/	/	/
COc1ccc(-c2cn(-c3ccc(Br)cc3)c3[n+]2CCS3)cc1	3	4	57	33	30	/	/
COc1cc(N/N=C(\C)c2ccc(O)c(C)c2)nc(-c2ccccc2)n1	2	13	23	87*	110*	66*	112*
COc1ccccc1NC(=O)c1ccc(CN(c2cc(Cl)ccc2C)S(=O)(=O)c2ccccc2)cc1	6	-19	0	61*	-1	33	/
COc1cc(N/N=C/c2ccc(N(C)C)cc2)ncn1	2	19	3	-133	4	/	/
O=C1N[C@@H](Cc2ccccc2)COC(=O)[C@@H](Cc2ccc(F)cc2)CC/C=C/C[C@H]1CC(=O)N(CCO)Cc1ccccc1	2	/	-2	52*	-4	16	/
CC(C)Oc1cccc(C(=O)Nc2nnc([C@H]3C[C@H](O)[C@@H](CO)O3)s2)c1	1	/	/	/	/	/	/

Bioassay records from PubChem BioAssay.
